IDE exosite inh – insulin-degrading enzyme (human) exo-site inhibition; P14735; purified IDE, FL-6b probe fluorescence polarization; hits give low values; z-score at 20 µM; 17,000 tested, 6.3% active;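 active = z-score of -3 or lower, meaning strong loss of probe binding signal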;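 note: His-tagged human IDE residues 42-1019 made in E. coli with 30 nM FL-6b probe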
Target sequence (P14735 42-1019 limits assumed): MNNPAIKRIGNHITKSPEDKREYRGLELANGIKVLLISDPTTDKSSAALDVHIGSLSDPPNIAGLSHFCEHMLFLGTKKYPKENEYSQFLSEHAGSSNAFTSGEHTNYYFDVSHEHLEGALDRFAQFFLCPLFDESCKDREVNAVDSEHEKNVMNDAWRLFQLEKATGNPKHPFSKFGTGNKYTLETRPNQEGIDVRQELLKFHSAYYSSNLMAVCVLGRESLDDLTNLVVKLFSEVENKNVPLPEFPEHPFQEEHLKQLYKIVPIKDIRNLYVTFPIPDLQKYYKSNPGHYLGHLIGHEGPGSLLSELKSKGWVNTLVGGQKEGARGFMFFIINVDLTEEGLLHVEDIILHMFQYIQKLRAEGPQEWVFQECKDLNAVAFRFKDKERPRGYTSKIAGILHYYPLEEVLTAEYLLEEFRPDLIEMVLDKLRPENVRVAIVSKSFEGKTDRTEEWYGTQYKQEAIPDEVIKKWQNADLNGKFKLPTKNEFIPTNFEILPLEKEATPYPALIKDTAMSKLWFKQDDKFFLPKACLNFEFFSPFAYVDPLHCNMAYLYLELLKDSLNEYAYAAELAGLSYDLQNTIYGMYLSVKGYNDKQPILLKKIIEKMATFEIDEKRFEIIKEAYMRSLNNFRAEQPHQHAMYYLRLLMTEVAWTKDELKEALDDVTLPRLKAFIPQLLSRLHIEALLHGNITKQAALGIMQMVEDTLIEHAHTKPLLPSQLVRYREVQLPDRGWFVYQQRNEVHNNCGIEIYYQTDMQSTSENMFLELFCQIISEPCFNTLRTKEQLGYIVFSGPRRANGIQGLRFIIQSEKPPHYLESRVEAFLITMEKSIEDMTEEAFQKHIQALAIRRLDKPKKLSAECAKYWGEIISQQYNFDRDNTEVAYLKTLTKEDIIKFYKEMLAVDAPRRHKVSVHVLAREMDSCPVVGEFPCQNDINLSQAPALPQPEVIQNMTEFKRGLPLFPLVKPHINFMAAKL
Large screens that a line does not name were inactive. Many of the other results were omitted from the sample, so hits are more common in it than they were.

COc1ccccc1CN1C[C@@H]2N[C@H](C1)C2c1ccc(-c2ccc(C#N)cc2)cc1 (stereo not given in full)	none
O=C(Nc1ccccc1)N1CC(=O)N2[C@@H](CO)[C@H](c3ccc(-c4ccc(F)cc4)cc3)[C@@H]2C1	none
CN(C)C(=O)c1cccc(-c2ccc([C@H]3[C@H]4CN(C(=O)C5CCCCC5)CC(=O)N4[C@H]3CO)cc2)c1	none
COc1ccc(-c2ccc([C@H]3[C@@H](CO)N4C(=O)CN(C(=O)C5CCCC5)C[C@H]34)cc2)cc1	IDE exosite inh -7.7
CCS(=O)(=O)N1CC2(CN(Cc3ccccc3F)[C@@H](CO)c3[nH]c4cc(OC)ccc4c32)C1	none
CCC(=O)N1CCCCN2[C@H](CO)[C@@H](c3ccc(-c4ccc(F)cc4)cc3)[C@H]2C1	none
C/C=C/c1ccc([C@H]2[C@@H](CO)N(CCC)[C@@H]2CN(CC)C(=O)c2ccccn2)cc1	none
Cc1cccc(-c2ccc([C@@H]3[C@@H](CO)N4CCCCN(C(=O)NC(C)C)C[C@H]34)cc2)c1	IDE exosite inh -7.2
CCCN1C[C@@H](C)[C@H](OC)CN(C)C(=O)c2cc(NS(=O)(=O)c3ccccc3)ccc2OC[C@H]1C	none
N#C[C@@H]1[C@H](c2ccc(C3=CCCC3)cc2)[C@@H](CO)N1c1nc(-c2ccccc2)cs1	none
O=C(C1CCOCC1)N1CC(=O)N2[C@H](C1)[C@H](c1ccc(Br)cc1)[C@@H]2CO	none
COc1ccc2c3c([nH]c2c1)[C@H](CO)N(C(=O)C1CCOCC1)CC31CCN(S(C)(=O)=O)CC1	none
C[C@@H](O)C#Cc1ccc([C@H]2[C@H]3CN(C(=O)c4ccncc4)CCCCN3[C@H]2CO)cc1	none
CCCNC(=O)N(C)C[C@@H]1Oc2ncc(C#CC3CCCCC3)cc2C(=O)N([C@H](C)CO)C[C@@H]1C	none
CCCNC(=O)C[C@H]1CC[C@@H]2[C@H](COc3ccc(NC(=O)CC)cc3C(=O)N2C)O1	none
C[C@H]1CN([C@@H](C)CO)C(=O)c2cc(/C=C/c3ccccc3)cnc2O[C@@H]1CN(C)S(=O)(=O)c1ccccc1F	none
CC(=O)NC[C@@H]1[C@@H](c2ccc(-c3ccccc3F)cc2)[C@@H](CO)N1C(C)=O	none
CC(=O)N1CC(=O)N2[C@H](C1)[C@H](c1ccc(C#Cc3cccnc3)cc1)[C@@H]2CO	none
CCCC#Cc1ccc([C@@H]2[C@H](CO)N3C(=O)CN(C(=O)NCCC)C[C@@H]23)cc1	none
CCc1csc(N2[C@H](C#N)[C@H](c3ccccc3C3=CCCC3)[C@H]2CO)n1	none
N#C[C@H]1[C@H](c2ccc(-c3cccnc3)cc2)[C@@H](CO)N1C(=O)C1CCOCC1	none
COCC(=O)NC[C@H]1N[C@H](CO)[C@@H]1c1ccc(-c2ccccc2)cc1	none
COCC(=O)NC[C@H]1[C@@H](c2ccccc2)[C@@H](CO)N1C(C)=O	none
COc1ccc(-c2ccc3n(c2=O)C[C@H]2[C@H](CO)[C@@H](C(=O)N(C)C)[C@@H]3N2Cc2cncnc2)cc1	none
COc1ccc2c3c([nH]c2c1)[C@H](CO)N(S(=O)(=O)c1ccccc1)CC31CCN(C)CC1	none
CS(=O)(=O)N1CC(=O)N2[C@H](C1)[C@H](c1ccc(Br)cc1)[C@@H]2CO	none
CCS(=O)(=O)N1CCCCN2[C@H](CO)[C@H](c3ccc(-c4ccccc4C)cc3)[C@H]2C1	IDE exosite inh -8.3
CCS(=O)(=O)Nc1ccc2c(c1)C(=O)N(C)[C@H]1CC[C@@H](CC(=O)N3CCN(C)CC3)O[C@H]1CO2	none
CCCNC(=O)N1[C@H](CO)[C@@H](c2ccccc2-c2ccc(C)cc2)[C@@H]1C#N	none
COCC(=O)Nc1ccc2c(c1)[C@H]1C[C@@H](CC(=O)N3CCOCC3)O[C@@H](CO)[C@H]1O2	none
O=C(NC[C@H]1N[C@H](CO)[C@H]1c1ccc(-c2ccccc2F)cc1)c1ccccn1	IDE exosite inh -4.7
CS(=O)(=O)N1Cc2cc(C(=O)O)nc(-c3cccc(-c4ccccc4F)c3)c2[C@H]1CCO	none
CC(C)NC(=O)N1CCCCN2[C@H](CO)[C@@H](c3ccc(C#Cc4ccccc4F)cc3)[C@@H]2C1	none
CCCNC(=O)N1CC2(CCN(C(=O)Cc3cccnc3)CC2)c2c([nH]c3cc(OC)ccc23)[C@H]1CO	none
COc1cccc(-c2ccc([C@@H]3[C@@H](CO)N4C(=O)CN(C(=O)C5CCC5)C[C@H]34)cc2)c1	IDE exosite inh -4.3
COc1ccccc1-c1ccc([C@H]2[C@@H](C#N)N(C(=O)C3CCC3)[C@H]2CO)cc1	IDE exosite inh -5
COc1ccccc1-c1ccc([C@H]2[C@@H](CO)N(C(=O)c3cccc(F)c3)[C@H]2C#N)cc1	IDE exosite inh -4.21
CCC(=O)NC[C@H]1[C@H](c2ccccc2)[C@@H](CO)N1C(=O)C1CCC1	none
COc1ccccc1-c1ccc([C@H]2[C@@H](CO)N(C(=O)NC3CCCCC3)[C@H]2C#N)cc1	IDE exosite inh -6.9
CC(=O)N1CCCCN2[C@@H](CO)[C@H](c3ccc(-c4cccc(C)c4)cc3)[C@@H]2C1	IDE exosite inh -3.2
CC(C)NC(=O)N1CCCCN2[C@H](CO)[C@@H](c3ccc(C#C[C@H](C)O)cc3)[C@H]2C1	none
OC[C@@H]1[C@@H](c2ccc(C#Cc3ccccc3)cc2)[C@H]2CN(CC3CCOCC3)CCCCN12	none
N#C[C@H]1[C@H](c2ccccc2C2=CCCC2)[C@@H](CO)N1C(=O)C1CCOCC1	none
CC(C)NC(=O)N1CCCCN2[C@H](CO)[C@H](c3ccc(C#C[C@@H](C)O)cc3)[C@@H]2C1	none
COc1cccc(-c2ccc([C@H]3[C@H](CO)N4C(=O)CN(C(=O)C5CCC5)C[C@@H]34)cc2)c1	IDE exosite inh -6.8
Cc1ccc(-c2ccc([C@@H]3[C@@H](CO)N4C(=O)CN(C(=O)c5ccc(F)cc5)C[C@H]34)cc2)cc1	none
COCC(=O)N1CC(=O)N2[C@H](C1)[C@@H](c1ccc(-c3ccccc3C)cc1)[C@@H]2CO	IDE exosite inh -14
CN(C)C(=O)c1ccc(-c2ccc([C@@H]3[C@@H](CO)N4C(=O)CN(C(=O)C5CC5)C[C@@H]34)cc2)cc1	none
CC(C)NC(=O)N1CCCCN2[C@@H](CO)[C@H](c3ccc(C#Cc4ccccc4)cc3)[C@@H]2C1	IDE exosite inh -11.1
CN1CCN(C(=O)C[C@@H]2CC[C@H]3[C@@H](COC[C@H](O)CN3C(=O)Nc3ccc4c(c3)OCO4)O2)CC1	none
CCNC[C@@H]1[C@H](c2ccc(-c3ccc(F)cc3)cc2)[C@H](CO)N1S(C)(=O)=O	none
COc1ccc(NC(=O)N2CCCCN3[C@H](C2)[C@@H](c2ccc(-c4ccccc4F)cc2)[C@@H]3CO)cc1	none
COc1ccc(CNC(=O)C[C@H]2CC[C@@H](NC(=O)CN(C)C)[C@H](CO)O2)cc1	none
O=C(Nc1ccc(F)cc1)N1CC(=O)N2[C@H](CO)[C@@H](c3ccc(-c4ccc(F)cc4)cc3)[C@H]2C1	none
N#C[C@@H]1[C@H](c2ccccc2C2=CCCC2)[C@H](CO)N1C(=O)NC1CCCCC1	none
Cc1cccc(-c2ccc([C@H]3[C@H](CO)N4C(=O)CN(S(=O)(=O)c5cccc(F)c5)C[C@@H]34)cc2)c1	none
N#C[C@H]1[C@H](c2ccc(C#Cc3ccccc3F)cc2)[C@@H](CO)N1C(=O)C1CCOCC1	IDE exosite inh -5.9
C[C@@H]1CCCCO[C@H](CN(C)S(=O)(=O)c2cn(C)cn2)[C@H](C)CN([C@@H](C)CO)C(=O)c2cc(NC(=O)Nc3cccc4ccccc34)ccc2O1	none

From PubChem BioAssay
